Measured values published in PubChem BioAssay (Tox21).
Results filed as inconclusive are left out. Unmarked numbers belong to inactive results. Calls of active or inactive are those of the source. Calls come from the whole dose curve.

biological target: Muscarinic acetylcholine receptor M1 (Homo sapiens) (UniProt P11229); assay: Cholinergic receptor muscarinic 1 (CHRM1) small molecule antagonists, cell-based qHTS assay (AID 1963588); details: CHRM1-CHO antagonist mode, calcium flux fluorescence; series mostly up to 61.5 µM; activity, negative = inhibition: at the top concentration; note: nearly all actives have a fitted effect of over 40% in size
Sequence (P11229 whole entry, looked up): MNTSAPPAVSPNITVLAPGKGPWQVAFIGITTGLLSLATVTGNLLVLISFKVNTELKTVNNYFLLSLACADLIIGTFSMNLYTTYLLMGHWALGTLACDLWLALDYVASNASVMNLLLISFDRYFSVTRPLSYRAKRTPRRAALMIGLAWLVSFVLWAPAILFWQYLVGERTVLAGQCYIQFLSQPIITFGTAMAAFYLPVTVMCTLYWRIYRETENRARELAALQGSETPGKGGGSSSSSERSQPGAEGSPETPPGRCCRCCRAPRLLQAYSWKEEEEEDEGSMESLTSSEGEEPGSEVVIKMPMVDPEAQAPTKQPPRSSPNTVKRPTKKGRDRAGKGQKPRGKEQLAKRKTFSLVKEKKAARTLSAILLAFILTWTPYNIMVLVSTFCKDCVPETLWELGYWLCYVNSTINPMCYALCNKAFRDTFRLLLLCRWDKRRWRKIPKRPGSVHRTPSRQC
From the text: National Center for Advancing Translational Sciences [NCATS]
Division of Preclinical Innovation [DPI]
U.S. Environmental Protection Agency [EPA]
National Institutes of Environmental Health Sciences [NIEHS]
National Toxicology Program [NTP]
U.S. Food and Drug Administration [FDA]
The CHRM1 is a muscarinic receptor. This receptor plays a crucial role in learning and memory processes and has long been identified as a promising therapeutic target for the improvement of cognitive decline in Alzheimer's disease (AD). The CHRM1-CHO cell line stably expressing human muscarinic acetylcholine receptor M1 (CHRM1) can be used for screening agonists and antagonists of interactions between CHRM1 and its ligands. The CHRM1-CHO Calcium Flux Assay is a homogeneous fluorescence-based assay for detecting the intracellular calcium level using FDSS kinetic plate reader system.
Tox21 Assay Protocol Summary:
CHRM1-CHO cells were dispensed at 1000 cells/3uL/well in 1536-well black-clear bottom plates using a Multidrop Dispenser. After the assay plates were incubated at a 37 C/5% CO2 incubator for 18 h, 3 uL of Dye Loading Buffer was transferred to the assay plate by a Flying Reagent Dispenser. The assay plates were incubated at 37 C for 1h. For antagonist mode, 23 nL of compounds dissolved in DMSO, positive controls or DMSO only was transferred to the assay plate by a pin tool. After 5 min incubation at room temperature, 1.5 uL of acetylcholine at 50nM was added to each well. The fluorescence intensity in the plates was measured using FDSS 7000EX kinetic plate reader for 3 min at 1 sec intervals. Each test compound was measured at 15 concentrations in three independent runs.
% is set by controls: 0 for no effect and ±100 for the full control effect.

Row | Compound | Potency | activity, negative = inhibition
1 | CCOCCOCCOCCO | inactive | 
2 | C[Si](C)O[Si](C)(C)O[Si](C)(C)O[Si](C)C |  | 3.56%
3 | CCOc1ccccc1C(N)=O | inactive | 
4 | C1CCSC1 |  | 20.2%
5 | O=C1C(O)=C(O)C(=O)C(O)=C1O |  | 7.24% [at 28.3 µM]
6 | C=CC(=O)CCCCC |  | 87.2%
7 | CCN(CC#N)c1cccc(C)c1 |  | 2.16%
8 | CCCCC(CC)COC(=O)CCCCCCCC(=O)OCC(CC)CCCC (stereo not given) | inactive | 
9 | O=S(=O)(O)c1cccc2ccccc12 |  | 1.07%
10 | O=C(O[C@@H](C(=O)O)[C@@H](OC(=O)c1ccccc1)C(=O)O)c1ccccc1 |  | -4.75%
11 | NS(=O)(=O)c1cc2c(cc1Cl)NC(C1CC3C=CC1C3)NS2(=O)=O (stereo not given) |  | 14.7% [at 28.3 µM]
12 | O=c1c(-c2ccc(O)cc2)coc2cc(O)ccc12 | inactive | 
13 | CC(C)CCCC(C)CCO (stereo not given) |  | 3.24%
14 | O=CC1CC1 |  | 8.27%
15 | CCOC(/C=C(\C)CCC=C(C)C)OCC |  | 51.5%
16 | CC(=O)/C=C/C1C(C)=CCC(C)C1(C)C (stereo not given) |  | 5.27%
17 | CC(C)C(=O)OC(=O)C(C)C |  | 2.5%
18 | O=C(O)c1ccc(CO)o1 |  | 13.5%
19 | CSc1ccc(C(=O)c2[nH]c(=O)[nH]c2C)cc1 |  | 4.23% [at 28.3 µM]
20 | CC(C)CCCCCCCCCCCCCCC(=O)O |  | 6.66%

Row | Compound | Potency | activity, negative = inhibition
21 | C=CCOCC(CO)(COCC=C)COCC=C |  | -12.1% [at 28.3 µM]
22 | CCCCOC(=O)CCS |  | -10.6%
23 | CNCCO |  | -3.42%
24 | CC(=O)Nc1ccc(N=Nc2cc(C)ccc2O)cc1 |  | -1.31%
25 | COC(=O)c1c(Cl)c(Cl)c(C(=O)OC)c(Cl)c1Cl | inactive | 
26 | C=CC(C)(O)CC/C=C(/C)CCC=C(C)C (stereo not given) |  | -20.4%
27 | CC(C)CCCCCOC(=O)CS |  | -13.6%
28 | CCOc1ncc(F)c(=O)[nH]1 |  | -0.157% [at 28.3 µM]
29 | CCCCCCCCO[C@@H]1O[C@H](CO)[C@@H](O)[C@H](O)[C@H]1O |  | 0.59%
30 | NC(=O)NNc1ccccc1 | inactive | 
31 | CN1CCCC1=O | inactive | 
32 | CCC/C=C/C=O | inactive | 
33 | O=S1(=O)OC(c2ccc(O)cc2)(c2ccc(O)cc2)c2ccccc21 | inactive | 
34 | C[Si](C)(C)O[Si](C)(C)O[Si](C)(C)C |  | -5.11%
35 | CCCCCCCCCCCCCCCC(=O)OC |  | -19.7% [at 12.6 µM]
36 | CCCC(=O)C(C)=O |  | 1.06%
37 | Nc1ccc2cc3ccccc3cc2c1 | inactive | 
38 | C1CN(CCOCCN2CCOCC2)CCO1 |  | -9.59%
39 | C#CC(C)(O)CC(C)C (stereo not given) |  | 31.4%
40 | CCCCCCCCC(=O)OCC |  | -10.6%
